ROCK2 blocker: inhibitors of human ROCK2 kinase, primary screen, biochemical, high-throughput, luminescence | hit rate 0.35% among 60,000 | inhibition, % at 6 µM | purified ROCK2, Kinase-Glo ATP depletion luminescence | Rho-associated protein kinase 2 (Homo sapiens), O75116;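 active = inhibition above the screen-wide mean inhibition plus 3 SD, cut at about 18% in these data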;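 note: plate controls were DMSO wells for no effect and Y-27632 control wells after no-enzyme background subtraction for full effect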
PKA kinase inh: inhibitors of human PKA kinase activity, primary screen, biochemical, ATP-depletion luminescence, Kemptide substrate | PKA Kemptide phosphorylation, Kinase-Glo ATP luminescence | inhibition, % at 6 µM | hit rate 0.1% among 65,000;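 active = inhibition above the screen-wide mean inhibition plus 3 SD, cut at about 21% in these data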
SK-BR-3 tox 24h: SK-BR-3 proliferation inhibitors, primary screen, cell-based, human, 24 h | viability, % at 10 µM | hit rate 0.47% among 41,000 | SK-BR-3 viability, CellTiter-Glo ATP luminescence; hits give low values;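 active = viability at or below the median of all test compounds minus 3 SD, in both replicates if run twice, cut at about 45% in these data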;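 note: 100% = median untreated cell wells and 0% = median positive control drug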
Hsp90 block: tumor Hsp90 inhibitors, primary screen, cell lysate, fluorescence polarization, NCI-N417 lysate. hit rate 0.35% among 64,000. inhibition, % at 30 µM. Heat shock protein HSP 90-alpha (Homo sapiens), P07900. Cy3B-geldanamycin FP displacement;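 active = inhibition above 50%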;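 note: 0% = tracer plus lysate wells and 100% = tracer alone without lysate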
mHtt clearance: clearance of mutant huntingtin inclusions, primary screen, imaging, HeLa Exon1htt(103Q)mCFP, confocal imaging. aggregate imaging; zero = plate's median compound well. inhibition, % at 1.5 µM. hit rate 0.42% among 47,000. AID 853, 2007;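 active = inhibition of aggregate fluorescence above about 70%, also judged a hit by eye on the cell image, limit read from the data, passing the limit was not always enough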;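 note: cells exposed to compound for three days before fixation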
MMP13 inh: human MMP13 inhibitors, primary screen, biochemical, FRET peptide cleavage; Collagenase 3 (Homo sapiens), P45452; MMP-13 fTHP FRET cleavage, Mca fluorescence; inhibition, % at 4 µM; hit rate 0.07% among 65,000;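 active = inhibition above the mean of compound-free control plate wells plus 3 SD, cut at about 14% in these data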;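 note: 0% = DMSO wells and 100% = wells with reference MMP-13 inhibitor after basal subtraction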
Active calls of the source: *; · = no result shown. In the library only some 0.97% were active in any assay of this set; here they are far more common.

SMILES	ROCK2 blocker	PKA kinase inh	SK-BR-3 tox 24h	Hsp90 block	mHtt clearance	MMP13 inh
Cc1c(NC(=O)c2ccccc2)c(=O)n(-c2ccccc2)n1C	·	·	·	·	78*	·
CCN1C(=S)SC(=O)C1=C1C=C(C)N(Cc2ccco2)C(C)=C1	·	10	91	·	·	19*
S=C(NN=C(C1CC1)C1CC1)Nc1ccccc1	·	·	·	·	-3	·
O=C1c2ccccc2NC(c2ccco2)N1O (stereo unspecified)	4	8	·	-4	-9	-1
CCCCOC(=O)n1c(=O)oc2cc(S(=O)(=O)N3CCCCC3)ccc21	1	-9	79	2	72*	2
Cc1ccc(-c2nn3c(C)nnc3s2)cc1NC(=O)c1ccc(-c2cccc(Cl)c2)o1	10	0	33*	-11	-64	1
COc1cccc(C(=O)NC2CC3CCCC(C2)N3CC(=O)Nc2ccccc2)c1 (stereo unspecified)	-3	-3	112	95*	·	0
CCOC(=O)c1cc2sc(C)cc2n1CC(=O)NCCc1ccccc1	·	8	·	-6	·	6
CC(=O)OCCNc1cc(N2CCN(C)CC2)c2noc3c2c1C(=O)c1ccccc1-3	8	12	·	35	·	6
Cc1cc(NC(=O)CCS(=O)(=O)c2nc(-c3ccccc3)cc(C(F)(F)F)n2)no1	-7	-6	39*	-3	·	1
CCCNCCCC(C)Nc1cc(OC)cc2c(C)ccnc12 (stereo unspecified)	·	·	·	-6	·	·
O=C1C2=C(Nc3ccccc3SC2c2ccco2)c2ccccc21 (stereo unspecified)	0	-2	·	-2	74*	-4
O=C(OCC(=O)N1CCc2ccccc21)c1cccnc1	4	12	41*	0	41	6
O=C(CNS(=O)(=O)c1cccc2nsnc12)NCc1ccc(Cl)cc1	·	4	91	·	·	0
COc1cc(NCCCCCN2C(=O)c3ccccc3C2=O)c2ncccc2c1	·	·	·	2	·	·
COc1cccc(Nc2ncnc3ccccc23)c1	·	·	·	·	10	·
CC(=O)c1cc(-c2nc3ccccc3n2C)n(C)c1	-1	-4	88	-3	71*	3
Nc1c(S(=O)(=O)c2cccs2)c2nc3ccccc3nc2n1/N=C/c1cccc(O)c1	-2	5	114	3	·	-21
Cc1cc(N)n(-c2ccccc2)n1	·	·	96	·	-38	·
C1=C(c2ccccc2)CCN(c2ncnc3nc[nH]c23)C1	24*	18	·	30	·	-8
CCOC(=O)N1CCN(CCC(=O)Nc2ccc(OC(F)(F)F)cc2)CC1	-3	-1	37*	1	36	2
Cc1oc2c(O)c(O)ccc2c(=O)c1-c1ccccc1	-6	-1	·	70*	·	8
Cc1c(Cc2c(Cl)cccc2Cl)c(=O)ccn1C(C)c1ccccc1 (stereo unspecified)	·	·	·	·	-14	·
Cc1cc(-c2ccccc2C(=O)O)on1	2	-9	134	1	35	0
CN(C)CCCOC(=O)c1ccccc1Cl	·	·	·	·	73*	·
SMILES	ROCK2 blocker	PKA kinase inh	SK-BR-3 tox 24h	Hsp90 block	mHtt clearance	MMP13 inh
Cc1ccc(C2CC(=O)N(c3ccc(F)cc3)C3=C2C(=O)CCC3)cc1 (stereo unspecified)	·	·	·	·	79*	·
CCOC(=O)/C(C#N)=C1/C=CN(c2ccccc2)C=N1	·	5	85	·	·	3
CCCCN(C(=O)Cn1nnc2ccccc21)C(C(=O)NCCOC)c1ccccc1 (stereo unspecified)	·	·	·	·	-8	·
COc1ccccc1-c1cc(C(=O)NCCc2ccccc2)no1	·	·	·	·	79*	·
O=C(O)c1cc(S(=O)(=O)NCC2CCCO2)ccc1Cl (stereo unspecified)	0	-1	·	-2	-27	-1
COc1ccc(OC)c(C(c2nnnn2C2CCCC2)N2CCc3ccccc3C2)c1 (stereo unspecified)	7	9	128	-4	73*	-2
S=C1NCCOCCOCCOCCN1	·	·	·	·	17	·
COc1ccc(OC)c(S(=O)(=O)Nc2ccc(O)c(Sc3ncn[nH]3)c2)c1	-8	2	77	2	86*	3
CC1Cc2ccccc2N1C(=O)c1cc2sccc2n1Cc1ccc(F)cc1 (stereo unspecified)	·	·	·	·	9	·
COc1ccc(C(=O)CSc2nc(C)cc(=O)[nH]2)cc1	2	-4	·	-1	·	-10
O=S(=O)(Nc1ccc2c(c1)OCCO2)c1cnc[nH]1	4	7	·	-1	·	-4
O=C(OCc1nnc(-c2ccccc2)o1)c1ccc(S(=O)(=O)NCc2ccco2)cc1	5	9	79	-7	71*	2
COC(=O)C1=C(C)N(c2cccc3ccccc23)C(=O)C1	8	6	86	51*	36	-7
CC(=O)c1cc(C#N)c(SCc2ccncc2)nc1C	28*	2	98	-10	·	2
COC1(OC)N=C(N)C2(C#N)C(c3ccc4c(c3)OCO4)C12C#N (stereo unspecified)	29*	18	99	-8	24	0
O=C(CSc1nnc(-c2cccs2)o1)OCc1ccccc1	1	-4	43*	2	·	6
CCCCCCCCCCCCCCCCOCC(COCC(F)(F)F)OP(=O)(O)OCO (stereo unspecified)	·	·	·	-3	·	·
COc1cccc(C(=O)NC2CC3CCCC(C2)N3CC(=O)Nc2ccc(N(C)C)cc2)c1 (stereo unspecified)	·	5	83	·	·	0
N#C/C(=C\c1ccc(O)c(O)c1)C(=O)NCCCc1ccccc1	-3	-1	87	68*	·	6
CCCCN(C(=O)Cn1nnc2ccccc21)C(C(=O)NCCOC)c1cccs1 (stereo unspecified)	·	·	·	·	74*	·
C=C/C(C)=C/[C@@]1(C)SC(=O)C(C)=C1O	·	·	·	-2	·	·
COc1ccc(OC)c(S(=O)(=O)Nc2ccc(O)c3ccccc23)c1	4	4	·	16	44	4
NC(=S)c1ccc[n+]([C@@H]2O[C@@H](COP(=O)([O-])OP(=O)(O)OC[C@H]3O[C@@H](n4cnc5c(N)ncnc54)C(OP(=O)(O)O)[C@H]3O)C(O)C2O)c1 (stereo partly specified)	·	·	·	0	·	·
COC(=O)n1c(=O)oc2cc(S(=O)(=O)N3CCOCC3)ccc21	1	3	84	1	·	-1
CC1CCN(c2nc3c(c(=O)[nH]c(=O)n3C)n2CCSc2ncccn2)CC1	-7	-1	·	-1	·	5
COc1cc(-n2nc(C)c3c2OC(N)=C(C#N)C3c2ccccc2)c(Cl)c(Br)c1O (stereo unspecified)	7	6	92	-15	55	16*
CCC(=O)NC(Nc1ncc(C)s1)(C(=O)OC)C(F)(F)F (stereo unspecified)	·	·	·	·	70*	·
COc1ccc(N2CSC3=C(C#N)C(c4cc(OC)c(OC)cc4OC)CC(=O)N3C2)c(OC)c1 (stereo unspecified)	1	5	·	-3	·	4
O=C(CCC(=O)c1ccc(F)cc1)OC1CCOC1=O (stereo unspecified)	3	4	·	2	22	-2
